Sampled rows, rich in hits. Any-hit rate of the full collection: about 14%.
Pf growth 48h: Primary qHTS for delayed death inhibitors of the malarial parasite plastid, 48 hour incubation. 310,000 tested, 5.9% active. P. falciparum luciferase growth in erythrocytes, 48 h. Potency, µM (titrated, usually from 28.7 µM), inactives show at the highest dose activity change, negative = inhibition, actives largely listed as inhibitors; further: potency means the concentration at half of the fitted maximal effect
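Luciferase-expressing P. falciparum in infected erythrocytes (2% hematocrit, 0.1% parasitemia final) in RPMI 1640/0.5% Albumax were exposed to compound for 48 hours at 37 C, 5% CO2; growth read as luminescence.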
Pf growth 96h: Primary qHTS for delayed death inhibitors of the malarial parasite plastid, 96 hour incubation. P. falciparum luciferase reporter growth, 96 h. Potency, µM (highest dose often 28.7 µM), for inactives: top-dose activity change, negative = inhibition, most hits filed as inhibitors. 320,000 tested, 6.9% active. AID 504834, 2011; further: potency means the concentration at half of the fitted maximal effect
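Luminescence readout: decreased luciferase signal marks inhibited growth of reporter-expressing P. falciparum in infected red cells (2% hematocrit, 0.05% parasitemia final), exposed to compound two generations (96 h, 37 C, 5% CO2).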
HCMV antiviral: qHTS Assay for inhibitors of the human cytomegalovirus (HCMV); HFF cells, HCMV-luciferase reporter, 72 h; hits give low values; activity change, negative = inhibition, % at 57.5 µM; 410,000 tested, 4.5% active; in the data active means activity change below about -60%; inconclusive means no clear call, values can overlap the other calls; inactive means above about -39%
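Two compound doses tested in HFFs infected with HCMV-luciferase, MOI 1 PFU/cell, 72 h at 37C. Lysate luminescence read with OneGlo; data normalized against buffer-only and 10uM Salinomycin inhibitor controls.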
Giardia FBPA inh: qHTS Assay for Inhibitors of Fructose-1,6-bisphosphate Aldolase from Giardia Lamblia; A8B2U2; purified Giardia FBPA; Potency, µM (titrated, usually from 59.6 µM), without a hit: at the highest dose activity, negative = inhibition, actives largely listed as inhibitors; 290,000 tested, 0.71% active; AID 2451, 2010; further: potency means the concentration at half of the fitted maximal effect; nearly all actives have a fitted effect of over 55% in size
Target sequence (A8B2U2 whole entry, looked up): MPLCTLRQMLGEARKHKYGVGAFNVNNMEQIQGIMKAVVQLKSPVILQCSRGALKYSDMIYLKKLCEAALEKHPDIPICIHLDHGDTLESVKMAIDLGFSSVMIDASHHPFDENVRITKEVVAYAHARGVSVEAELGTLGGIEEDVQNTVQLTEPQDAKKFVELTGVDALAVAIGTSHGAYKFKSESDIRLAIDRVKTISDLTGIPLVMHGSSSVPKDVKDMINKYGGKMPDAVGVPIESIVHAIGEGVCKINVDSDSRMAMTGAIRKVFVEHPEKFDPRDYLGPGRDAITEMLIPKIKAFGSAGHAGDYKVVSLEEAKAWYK
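40 nM FBPA preincubated 10 min at RT with compound (up to 57.5 uM final), then substrate plus GAPDH/TPI/NAD/arsenate coupling and diaphorase/resazurin added. Fluorescence read after 20 min at RT, 525/598 nm.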
Sm TGR inh: qHTS Assay for the Inhibitors of Schistosoma Mansoni Peroxiredoxins | Potency, µM (top dose mostly 114 µM), for inactives: top-dose activity change, negative = inhibition, usual class: inhibitors | purified TGR, DTNB reduction, TNB absorbance 405 nm | 360,000 tested, 3% active | AID 485364, 2010 | Schistosoma mansoni thioredoxin glutathione reductase (TGR), Q962Y6; further: potency means the concentration at half of the fitted maximal effect; nearly all actives have a fitted effect of over 60% in size
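First, TGR (20 nM dispensed) and NADPH were mixed with compound. Second, a 15 min room-temperature incubation followed. Third, further NADPH and then DTNB were added to start the reaction. Finally, TNB absorbance was monitored kinetically.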
An asterisk follows results filed as active; [ ] = dose if it differs, or a comment. Unless noted, the call rests on the fitted dose curve; in most records, active means well fitted curve in the direction sought with a large enough effect; inconclusive means small, poorly fitted or top-dose-only effect, or another doubt; inactive means no such curve, though single readings can be large; an effect the other way counts as inactive or inconclusive. On the % scale 0 is the no-effect control and ±100 the full control effect.

How did COc1ccc(C(C)(C)C)cc1NC(=O)c1ccoc1C do in these assays?
Pf growth 48h: 12µM*; Pf growth 96h: 12µM*; HCMV antiviral: -33; Giardia FBPA inh: -2%; Sm TGR inh: -10%

How did CNCCC=C1c2ccccc2C=Cc2ccccc21 do in these assays?
HCMV antiviral: -2; Giardia FBPA inh: 3%[21.7 µM]

What do the screens show for `COc1ccc(N2CCN(c3ncnc4scc(-c5ccc(C)cc5)c34)CC2)cc1`?
Pf growth 48h: inconclusive; Pf growth 96h: inconclusive; HCMV antiviral: -64*; Giardia FBPA inh: 1%; Sm TGR inh: -1%

Results for CCN(CC)CC(O)COC(c1ccccc1)c1ccccc1 (centres undefined) ?
Pf growth 48h: inconclusive; Pf growth 96h: inconclusive; HCMV antiviral: -4; Giardia FBPA inh: -1%; Sm TGR inh: 5%

Results for COc1cc(CNCC(C)C)cc(Br)c1OCC(=O)Nc1ccccc1 ?
Pf growth 48h: 9.3µM*; Pf growth 96h: 10µM*; HCMV antiviral: 19; Giardia FBPA inh: -8%; Sm TGR inh: -10%

How did COc1ccc2cc(C(=O)N3CCc4ccccc43)[nH]c2c1 do in these assays?
Pf growth 48h: 159%; Pf growth 96h: 278%; HCMV antiviral: 177; Giardia FBPA inh: -20%; Sm TGR inh: 8%

How did CCOc1ccc(-n2c(=O)c3sc4ccccc4c3n(Cc3cccc(C)c3)c2=O)cc1 do in these assays?
HCMV antiviral: -5; Sm TGR inh: 0%

How did CCOC(=O)c1sc(=NC(=O)c2ccccc2)n(C)c1C do in these assays?
Pf growth 48h: 462%; Pf growth 96h: 90%; HCMV antiviral: 53; Giardia FBPA inh: 5%; Sm TGR inh: 2%

Results for Cc1ccc(-c2nc(CN(Cc3cnn(C)c3)C(C)C)c(C)o2)o1 ?
Pf growth 48h: -6%; Pf growth 96h: 7.4µM*; HCMV antiviral: -26; Giardia FBPA inh: -26%; Sm TGR inh: inconclusive

Results for Cc1ccccc1-c1nn2c(=O)cc(CN3CCN(S(=O)(=O)c4ccc(Cl)cc4)CC3)nc2s1 ?
HCMV antiviral: 26; Sm TGR inh: 1%

What do the screens show for `CSc1oc(-c2ccco2)nc1S(=O)(=O)c1ccc(C)cc1`?
Pf growth 48h: inconclusive; Pf growth 96h: inconclusive; HCMV antiviral: -1; Giardia FBPA inh: -5%; Sm TGR inh: inconclusive

Results for O=C(NC1CCCCCC1)c1ccc(-n2cnnc2)cc1 ?
Pf growth 48h: inconclusive; Pf growth 96h: 25%; HCMV antiviral: 41; Giardia FBPA inh: 2%; Sm TGR inh: -33%

What do the screens show for `O=S(=O)(c1ccc(Cl)cc1)N1CCCCCC1`?
Pf growth 48h: 1%; Pf growth 96h: 3%; HCMV antiviral: 10; Giardia FBPA inh: -8%; Sm TGR inh: 2%

Results for C/C(Cn1nnc([N+](=O)[O-])n1)=N\NC(=O)c1ccccc1 ?
Pf growth 48h: inconclusive; Pf growth 96h: 15µM*; HCMV antiviral: -24; Giardia FBPA inh: inconclusive; Sm TGR inh: -16%

Results for CC(CNC(=O)c1cc(COc2ccc3ncccc3c2)on1)c1ccccc1 (centres undefined) ?
Pf growth 48h: inconclusive; Pf growth 96h: -2%; HCMV antiviral: -76*; Giardia FBPA inh: -2%; Sm TGR inh: -9%

What do the screens show for `CC(=O)c1c(C)nc(-c2ccccc2)nc1NC(=O)C(C)C`?
HCMV antiviral: -28; Giardia FBPA inh: 0%; Sm TGR inh: -34%

Results for O=C(NC1CCSc2ccccc21)c1cccc([N+](=O)[O-])c1 (centres undefined) ?
Pf growth 48h: 1.5µM*; Pf growth 96h: 2.3µM*; HCMV antiviral: -8; Giardia FBPA inh: 8%; Sm TGR inh: -20%

Results for CC1=C(C(=O)Nc2ccccc2)C(c2ccncc2)C(C#N)=C(SCC(=O)NC2CC2)N1 (centres undefined) ?
Pf growth 48h: -14%; Pf growth 96h: inconclusive; HCMV antiviral: -7; Giardia FBPA inh: 0%; Sm TGR inh: 0%

How did O=C(CSc1nc(Nc2ccccc2)nc(N2CCOCC2)n1)Nc1ccc2c(c1)OCCO2 do in these assays?
Pf growth 48h: 9.3µM*; HCMV antiviral: 21; Giardia FBPA inh: -2%; Sm TGR inh: 5%

What do the screens show for `COc1ccc(/C=C/c2ccccc2)cc1[C@H]1[C@@H]2C=CCC[C@@]2(C)C(=O)N1Cc1ccccc1`?
Pf growth 48h: 10µM*; Pf growth 96h: inconclusive; HCMV antiviral: 22; Giardia FBPA inh: 1%; Sm TGR inh: 28µM*

What do the screens show for `CCOc1ccc(N(CC(=O)NC2CCCC2)S(=O)(=O)c2ccccc2)cc1`?
Pf growth 48h: -34%; Pf growth 96h: 28%; HCMV antiviral: -64*; Giardia FBPA inh: 1%; Sm TGR inh: -2%

How did CCOC(=O)c1ccccc1NC(=O)N1CC(C)Oc2ccc(C)cc21 (centres undefined) do in these assays?
HCMV antiviral: -14; Sm TGR inh: 2%

Results for Cc1ccc(-c2cc(-c3nnc(SCC(=O)NCC(C)C)n3N)c3ccccc3n2)cc1 ?
Pf growth 48h: -17%; Pf growth 96h: -10%[5.75 µM]; HCMV antiviral: 72; Giardia FBPA inh: 6%; Sm TGR inh: 45%

What do the screens show for `OC(CNCc1ccccc1)c1ccc(Cl)cc1` (centres undefined)?
HCMV antiviral: 19

Results for CC(=O)N1CCc2cc(S(=O)(=O)NCCC(=O)Nc3cc(C)cc(C)c3)ccc21 ?
Pf growth 48h: inconclusive; Pf growth 96h: 5.2µM*; HCMV antiviral: 16; Giardia FBPA inh: 1%; Sm TGR inh: -24%

How did COc1ccc2oc3cc(C)[n+]([O-])c(-c4ccc(C)cc4)c3c2c1 do in these assays?
Pf growth 48h: -20%; Pf growth 96h: -21%; HCMV antiviral: -93*; Giardia FBPA inh: 0%; Sm TGR inh: -2%

Results for Fc1cccc(Cn2cc(C(=S)N3CCCCC3)c3ccccc32)c1 ?
Pf growth 48h: 12µM*; Pf growth 96h: inconclusive; HCMV antiviral: -32; Giardia FBPA inh: -1%; Sm TGR inh: 2%

Results for CSc1ccc(CN(C)CC(=O)Nc2ccc(C)cc2Br)cc1 ?
Pf growth 48h: 14%; Pf growth 96h: inconclusive; HCMV antiviral: 33; Giardia FBPA inh: 4%; Sm TGR inh: 2%

How did Cc1ccc(CNC(=O)c2ccc(OCC(C)C)cc2)n1C do in these assays?
Pf growth 48h: -16%[0.00184 µM]; Pf growth 96h: -23%; HCMV antiviral: -21; Giardia FBPA inh: 6%; Sm TGR inh: 0%

Screening data deposited in PubChem by National Center for Advancing Translational Sciences (NCATS).
